In PubChem BioAssay AID686978 (National Center for Advancing Translational Sciences (NCATS), 2013):
About 64,000 (15%) of roughly 420,000 compounds were called active. Not shown: some 27% with an inconclusive outcome. A selection follows. Values without a mark were called inactive. The call rests on the fitted dose curve; in most records, active means well fitted inhibition curve with a large enough effect; inconclusive means small, poorly fitted or top-dose-only effect; inactive means flat fitted curve, though single readings scatter.

Assay: qHTS for Inhibitors of human tyrosyl-DNA phosphodiesterase 1 (TDP1): qHTS in cells in absence of CPT; further: nearly all actives have a fitted effect of over 55% in size
Conditions: DT40 Tdp1-/- hTDP1 cells, no CPT, ATP luminescence, 48 h; activity change, negative = growth inhibition: at 46.2 µM (top of the series)
Procedure, shortened: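 A cellular qHTS used chicken DT40 cells lacking endogenous Tdp1 but carrying stably transfected human TDP1. Compounds were applied without camptothecin, and cell growth kinetics were judged by ATP-dependent luminescence after ≥48 hr.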
On the % scale 0 is the no-effect control and ±100 the full control effect; potency means the concentration at half of the fitted maximal effect.

Structure (SMILES)	activity change, negative = growth inhibition	Potency
Cc1cccc(CC(=O)Nc2c3c(nn2-c2cccc(Cl)c2)CS(=O)C3)c1 (stereo not drawn)	-0.756%	–
CCCCCCCCc1c(O)nc(-n2[nH]c(C)c(CCO)c2=O)[nH]c1=O	-8.48%	–
Cc1ccc(-c2csc(C(C#N)=C(O)CN3CCN(C(=O)c4ccco4)CC3)n2)cc1	-14%	–
Cc1ccccc1CC1(CO)CCCN(C(=O)c2cc(-c3ccccc3)no2)C1 (stereo not drawn)	–	29.1 µM (active)
O=C(COc1ccc(Cl)cc1)Nc1ccc2c(c1)OCO2	-21.7%	–
Cc1ccc(-c2csc(N3CCN(c4cc5c(cc4Cl)nc(-c4ccncc4)n5CCOCCO)CC3)n2)cc1	–	29.1 µM (active)
CC1CN(c2nc(Nc3ccccc3)nc(N)c2[N+](=O)[O-])CC(C)O1 (stereo not drawn)	–	14.6 µM (active)
Cc1cnc(C(=O)N2CCCC(N3CCN(c4ccccc4F)CC3)C2)cn1 (stereo not drawn)	-24.2%	–
COc1ccc(OC)c(S(=O)(=O)Nc2c(C)nn(C)c2C)c1	18.5%	–
CCCCCCNC(=O)O[C@H]1CN(C(=O)OC(C)C)N(C(=O)OC(C)C)[C@@H]2CN(S(=O)(=O)c3ccc(C)cc3)C[C@]12O	–	16.4 µM (active)
O=C1CC2(CCCC2)C(=O)N1CN1CCN(S(=O)(=O)c2ccc(F)cc2F)CC1	-2.62%	–
Cc1nnc(SCC(=O)NCc2cccs2)[nH]c1=O	10.3%	–
COc1ccc(C(C(=O)NC(C)(C)C)N(C(=O)Cn2nnc3ccccc32)c2ccc(C(C)=O)cc2)cc1O (stereo not drawn)	-0.0142%	–
CCOC(=O)c1c(C)oc2nc(C)nc(Nc3ccc(CC)cc3)c12	-30.4%	–
C=CC1=C(C(=O)O)N2C(=O)[C@@H](NC(=O)/C(=N\OCC(=O)O)c3csc(N)n3)[C@H]2SC1	-8.95%	–
CSc1ccccc1NC(=O)Cc1ccc(Br)cc1	-19.4%	–
O=C(O)CCn1cc(/C=C/C(=O)c2ccc(Cl)cc2)c(-c2cccc(Br)c2)n1	–	23.1 µM (active)
CCOc1cc(/C=N/O)cc(Br)c1OC	-23.1%	–
O=C(COc1ccccc1[N+](=O)[O-])N/N=C/c1ccc[nH]1	-15.9%	–
CCn1cc(CN2CCC(n3nccc3NC(=O)CCCc3ccccc3)CC2)c(C)n1	6.6%	–
C[C@H](CO)N1C[C@H](C)[C@@H](CN(C)S(=O)(=O)c2ccc(F)cc2)OCc2cnnn2CCCC1=O	-20.3%	–
CCn1c(SCC(=O)Nc2ccc(Br)cc2)nc2sc3c(c2c1=O)CCN(C)C3	-1.28%	–
CC(C)C(c1nnnn1C1CCCC1)N1CCN(c2ccccc2F)CC1 (stereo not drawn)	–	18.4 µM (active)

Structure (SMILES)	activity change, negative = growth inhibition	Potency
Cc1ccnc2nc(C(=O)OCC(=O)N(CC(C)C)CC(C)C)nn12	-5.82%	–
O=C(Nc1ccc2nc(SCC(=O)N3CCCc4ccccc43)sc2c1)c1ccc(Cl)cc1	–	5.8 µM (active)
CCCOC(=O)CC1C(=O)NCCN1Cc1ccc(F)cc1 (stereo not drawn)	-3.87%	–
CN(C)c1ccc(-c2nnc(-c3cccnc3)o2)cc1	-15.1%	–
CCc1nc(C)ccc1OCC(=O)N(CC)CC	-10.2%	–
Cc1ccc(-c2noc(CCC(N)=O)n2)cc1	-15.8%	–
CCCN(c1ccc(C)cc1)c1nc(=O)c2cccnc2s1	–	18.4 µM (active)
Cc1cc(F)ccc1NC(=S)NCCc1ccccc1	-10.9%	–
CC12C(=O)N(c3ccccc3)C(=O)C1C(c1ccccc1)N1CCCN12 (stereo not drawn)	-2.82%	–
CCC(C(=O)OC)n1cnc2c(oc3ccccc32)c1=O (stereo not drawn)	8.29%	–
Cc1nnsc1C(=O)NCc1c(F)cccc1Cl	-7.8%	–
COc1ccc(-c2nc3cnc(OC)nc3n(Cc3ccc(F)cc3)c2=O)cc1	-15%	–
CCOC(=O)c1cc(S(=O)(=O)NCCc2ccc(OC)c(OC)c2)cn1C	-18.3%	–
CCCCC1=CC2=CC(=O)C(C)(OC(=O)CC)C(=O)C2=CN1CCCOC(C)C (stereo not drawn)	5.48%	–
COc1cccc(-n2c(=S)[nH]c3c(oc4ccccc43)c2=O)c1	0.503%	–
O=C(NC1CCCCC1)c1cc([N+](=O)[O-])ccc1N1CCOCC1	-26.5%	–
CC(C)(C)C(=O)OCc1nc(-c2ccc(O)c(O)c2)cs1	–	20.6 µM (active)
CC(C)CN1CC(C)C(=O)N(c2ccccc2)C1=S (stereo not drawn)	-12.7%	–
O=C(COc1ccc([N+](=O)[O-])cc1Cl)Nn1cnnc1	2.52%	–
Cc1cc(=O)oc(C)c1C(=O)NC1CC(C)(C)NC(C)(C)C1	-1.14%	–
CN(CC(=O)Nc1ccccc1F)CC(=O)Nc1ccccc1Br	-24.5%	–
Cc1c(C)n(Cc2ccc(Cl)cc2)c2ccc(C(=O)N3CCN(c4ccccc4F)CC3)cc12	–	23.1 µM (active)
CN(C(=O)CSc1nc(C2CC2)nc2ccccc12)c1nc(-c2ccccc2)cs1	–	20.6 µM (active)

Structure (SMILES)	activity change, negative = growth inhibition	Potency
O=S1(=O)CCN(Cc2ccccc2Cl)CC1	3.47%	–
COc1cccc(OC)c1C(=O)N1CCN(Cc2ccccc2F)CC1	-18.9%	–
COCCNC(=O)C(OC(=O)c1cccs1)c1ccc(F)cc1 (stereo not drawn)	-11.5%	–
CCN(C(=O)COC(=O)c1sccc1C)c1c(N)n(Cc2ccccc2)c(=O)[nH]c1=O	-24.8%	–
COc1ccccc1-n1c(SCC(=O)O)nc2sc3c(c2c1=O)CCC3	13.9%	–
CC(C)CC(=O)Nc1cc(C(F)(F)F)ccc1N1CCOCC1	-14.8%	–
CSc1nc(O)c(Cc2ccccc2)c(=O)[nH]1	-0.545%	–
Cc1cc(NC(=O)CSc2nnnn2-c2ccc(F)cc2)no1	-0.549%	–
COc1cccc(Nc2nc3ccccc3c3nncn23)c1	–	25.9 µM (active)
Cc1cc(S(=O)(=O)NCC(C)C)ccc1OCC(=O)NC1CC1	4.66%	–
O=C(COc1ccc2oc3c(c2c1)CCCC3)Nc1ccccn1	-15.6%	–
CC(=O)Nc1nc2c(s1)C(=O)NCC(C)(C)C2	5.92%	–
Nc1ncnc2c1cnn2C1CC(O)C(CO)O1 (stereo not drawn)	3.22%	–
Nn1c(SCC(=O)Nc2nccs2)nnc1-c1ccco1	-0.464%	–
NC1=NOC(=O)C1C1CCCCC1 (stereo not drawn)	–	18.4 µM (active)
CCCCCC(=O)Nc1ccc2oc(-c3ccncc3)nc2c1	-14.9%	–
CCOc1cc(-c2cc(-c3ccc(NC(C)=O)cc3)nc(N)c2C#N)ccc1O	–	20.6 µM (active)
COC(=O)[C@]12CCCCC=C1N(CCC1=CCCCC1)C(=O)[C@H](CC(=O)N1CCSCC1)C2	–	16.4 µM (active)
COc1ccc(CCNS(=O)(=O)c2cc3c(cc2C)NC(=O)CO3)cc1OC	-7.25%	–
COc1ccccc1-c1nc(C#N)c(N2CCC(C(N)=O)CC2)o1	-5.1%	–
C/C(=N\NC(=S)NC1CCCCC1)c1ccc(C)o1	–	23.1 µM (active)
Cc1nnc(NCCO)c2ccccc12	-3.13%	–
